The source of these data is PubChem BioAssay AID1224858 (National Center for Advancing Translational Sciences (NCATS), 2016).

Records with an inconclusive call do not appear. Active and inactive are the calls of the source. Calls follow the shape of the dose curve; as a rule, active = well fitted inhibition curve with a large enough effect; inconclusive = small, poorly fitted or top-dose-only effect; inactive = no such curve, though single readings can be large or run the other way.

This test is described as follows: Confirmation assay for measurement of the activity of small molecule inhibitors on Zika virus induced Caspase-3 activity in human astrocytes. The following applies: ZIKV-induced caspase-3/7 luminescence, 6 h; series mostly up to 46.1 µM; activity, negative = inhibition: at the top concentration. The text has this: National Center for Advancing Translational Sciences [NCATS] Johns Hopkins University School of Medicine Florida State University Assay Overview: Increase in the Caspase-3 activity indicates an activation of apoptosis cell death pathway caused by Zika virus infection in certain types of neuronal cells including human neural progenitor cells (hNPCs), astrocytes, and astrocytoma cell line (SNB-19). This cell-based caspase-3 activity assay measures the increased caspase-3 activity in the human astrocytes after a 6-hour Zika virus infection with a luminescence readout. A decrease in the luminescence signal in this assay by small molecule treatment indicates an inhibitory effect of that small molecule on the Zika virus induced caspase-3 activity that may correlate with its effect on reduction of Zika virus caused cell death.
Assay Protocol Summary: The medium for astrocytes contains AM basal medium (ScienCell, Cat.# 1801), AGS (ScienCell, Cat.# 1801), 10% FBS, and 1% Pen/Strep. A Caspase-Glo 3/7 assay kit (catalog number G8092; Promega, Madison, WI) was used to detect caspase-3 activity induced by Zika virus infection in human cells. The reagent mixture was reconstituted as described in the protocol from the manufacturer. Polystyrene tissue culture treated and PDL coated white plates were obtained from Greiner Bio-One (Monroe, NC). Cells were seeded in 384- or 1536-well assay plates and cultured at 37 C with 5% CO2 for 16 to 20 hours. The typical cell seeding density in the 1536-well plate assay is 350 cells/well in 3 ul medium for astrocytes in tissue culture treated plates. Compounds were added to cells and incubated for one hour before addition of ZIKV solution to cells (2 FFU/cell). After incubation at 37 C with 5% CO2 for 6 hours, the reagent mixture of Caspase-Glo 3/7 assay kit was added to each well, followed by incubation at room temperature for 30 minutes. The luminescence intensity of the assay plates was measured using a ViewLux plate reader (PerkinElmer). Data were normalized by using the cell-containing wells without ZIKV as a negative control (0% induction of caspase 3/7 activity) and wells containing ZIKV infected cells (Caspase-3 activity induced) as a positive control (100% induction of caspase 3 activity). The percentage inhibitions of the increased Caspase-3 activity by small molecule inhibitors were then calculated.
In the case of `CS(=O)(=O)c1ccc(-c2cn3ccccc3n2)cc1`, the Potency is 7.74 µM (active). In the case of `CCN1CCC(n2cc(CNc3cc(Cl)c4ncc(C#N)c(Nc5ccc(F)c(Cl)c5)c4c3)nn2)CC1`, the “activity, negative = inhibition” value is -8.22% (inactive).

For the molecule `COc1ccnc2c1CCCCC2S(=O)c1nc2ccccc2[nH]1` (stereo not given), the “activity, negative = inhibition” value is 54% (inactive). On the same count and under the same terms, as for `Cc1c(N)c(=O)n(-c2ccccc2)n1C`, the figure is 7.53% (inactive); as for `CN(C)c1ccc2cc(C(=O)N[C@@H](CCCN=C(N)CCl)C(=O)NCc3ccccc3)ccc2c1`, -11.3% (inactive). Consider `O=C(Nc1ncc([N+](=O)[O-])s1)c1cccs1`, for which the Potency is 1.95 µM (active). Same read-out and setting: in the case of `O=C(Nc1ccc(OC(F)(F)F)cc1)c1sccc1NCc1ccnc2ccccc12` it was 7.74 µM (active); in that of `COc1ccc(NC(=O)/C=C/c2ccc(Cl)cc2)cc1`, 3.88 µM (active).

Regarding `CCCS(=O)c1ccc2nc(NC(=O)OC)[nH]c2c1` (stereo not given), the Potency was 13.8 µM (active). Same read-out and setting: in the case of `C[C@H](NC(=O)C(=O)Nc1ccccc1C(C)(C)C)C(=O)N[C@@H](CC(=O)O)C(=O)COc1c(F)c(F)cc(F)c1F` it was 0.245 µM (active); in that of `CC1(C)OC2=C(C(=O)c3ccccc3C2=O)[C@H](NCc2ccccc2)[C@H]1O`, 35.5 µM (active).

Consider `CC[C@@]1(O)C[C@H](O[C@H]2C[C@H](N(C)C)[C@H](O[C@H]3C[C@H](O)[C@H](O[C@H]4CCC(=O)[C@H](C)O4)[C@H](C)O3)[C@H](C)O2)c2c(cc3c(c2O)C(=O)c2c(O)cccc2C3=O)[C@@H]1C(=O)OC`, for which the “activity, negative = inhibition” value was 10.1% (inactive). Still for that read-out and setting: in the case of `Nc1ncnc2c1ncn2[C@@H]1O[C@@H](CO)[C@H](O)[C@H]1O` it was -6.91% [at 23.8 µM] (inactive); in that of `CN1CC(=O)N2C(Cc3c([nH]c4ccccc34)[C@H]2c2ccc3c(c2)OCO3)C1=O` (stereo not given in full), 9.65% (inactive).

As for `CC(C)c1ccc2oc3nc(N)c(C(=O)O)cc3c(=O)c2c1`, the Potency is 1.95 µM (active). As to `NC(N)=NN=C(/C=C/c1ccc([N+](=O)[O-])o1)/C=C/c1ccc([N+](=O)[O-])o1`, the “activity, negative = inhibition” value was -25.3% (inactive). For the molecule `Cc1ccc(O)c(N=Nc2ccccc2)n1`, the Potency is 1.73 µM (active). Consider `O=C(CS)Nc1ccccc1`, for which the “activity, negative = inhibition” value is 14% (inactive). As for `COc1cc2nc(-c3ccc(N4CCN(C)CC4)cc3)nc(NCCN3CCOCC3)c2cc1OC`, the “activity, negative = inhibition” value was -9.03% (inactive). With `Cc1ccc(C(=O)c2ccc(CC(=O)O)n2C)cc1`, the “activity, negative = inhibition” value is -0.261% (inactive).

Consider `CN1CC(=O)N/C1=N/C(=O)Nc1cccc(Cl)c1`, for which the Potency was 10.9 µM (active). Still for that read-out and setting: as for `O=C(O)CCC(=O)c1ccc(-c2ccccc2)cc1`, the figure is 19.5 µM (active); as for `CC(=O)Oc1ccccc1C(=O)Nc1ncc([N+](=O)[O-])s1`, 1.58 µM (active). Regarding `O=C1NC(=O)C(=Cc2ccc(-c3ccc(F)cc3)o2)S1`, the Potency was 12.3 µM (active). With `C[C@@H]1CCN(C(=O)CC#N)C[C@H]1N(C)c1ncnc2[nH]ccc12`, the “activity, negative = inhibition” value was -16.5% (inactive). The same measure, in the same setting: as for `CN(C)c1cc(NC(=O)CNC(C)(C)C)c(O)c2c1C[C@@H]1C[C@H]3[C@H](N(C)C)C(=O)C(C(N)=O)=C(O)[C@@]3(O)C(=O)C1=C2O`, the figure is -3.13% (inactive). `O=C(O)c1cccc(-c2noc(-c3ccccc3F)n2)c1`: the Potency was 3.88 µM (active).

For the molecule `CNC1[C@H](O)C(O[C@@H]2C(O)C(O[C@H]3O[C@H]([C@@H](C)NC)CC[C@H]3N)[C@@H](N)C[C@H]2N)OC[C@]1(C)O` (stereo not given in full), the “activity, negative = inhibition” value was 27.9% (inactive). On the same count and under the same terms, as for `CC[C@]1(O)C[C@H]2CN(CCc3c([nH]c4ccccc34)[C@@](C(=O)OC)(c3cc4c(cc3OC)N(C=O)[C@H]3[C@@](O)(C(=O)OC)[C@H](OC(C)=O)[C@]5(CC)C=CCN6CC[C@]43[C@@H]65)C2)C1`, the figure is 4.34% (inactive); as for `C[C@@H](N)c1ccc(C(=O)Nc2ccnc3[nH]ccc23)cc1`, 0.169% (inactive). `Nc1ccc2c(c1)CN1C(=O)c3ccccc3C1=N2`: the Potency was 2.13 µM (active).

As for `CC1=C(CO)C(=O)O[C@@H]([C@@H](C)[C@H]2CC[C@H]3[C@@H]4C[C@H]5O[C@]56[C@@H](O)C=CC(=O)[C@]6(C)[C@@H]4CC[C@]23C)C1`, the “activity, negative = inhibition” value was -6.03% (inactive). On the same count and under the same terms, as for `CCOCCOC(=O)/C=C/c1ccc(OC)cc1`, the figure is -28.8% (inactive); as for `CCCCCCOc1ccccc1C(N)=O`, -10.9% (inactive).

Consider `O=c1c2ccccc2nc2n1CCc1c-2[nH]c2ccccc12`, for which the Potency was 4.89 µM (active). The same measure, in the same setting: in the case of `Oc1ccc(/C=C/c2cc(O)cc(O)c2)cc1` it was 15.5 µM (active); in that of `CC(O)=C(C#N)C(=O)Nc1ccc(C(F)(F)F)cc1`, 1.09 µM (active). Same read-out and setting: as for `CCC(C(=O)O)c1ccc(N2Cc3ccccc3C2=O)cc1` (stereo not given), the figure is 6.9 µM (active); as for `Clc1ccccc1-c1nc(-c2ccncc2)no1`, 6.15 µM (active); as for `C/C(=N\O)c1ccc(OCC(=O)N2CCCCC2)cc1`, 9.75 µM (active).
